Source: PubChem (National Center for Advancing Translational Sciences (NCATS))
Many of the other results were omitted from the sample, so hits are more common in it than they were.
HT1080-NT tox = qHTS for induction of synthetic lethality in tumor cells producing 2HG: qHTS for the HT-1080-NT fibrosarcoma cell line; AID 686970, 2013; HT-1080-NT fibrosarcoma viability, CellTiter-Glo ATP luminescence, 48 h; hit rate 1.6% among 360,000; Potency, µM (titrated, usually from 46.1 µM), for inactives: at the highest dose activity, negative = less viability, most hits filed as cytotoxic;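 further: NT is the 2HG producing partner of a matched IDH1 knockdown line; potency means the concentration at half of the fitted maximal effect; 0% = DMSO-treated cells and -100% = media-only wells without cells; nearly all actives have a fitted effect of over 55% in size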
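Toxicity toward the 2HG-producing NT line was scored as %Activity, normalised to DMSO and no-cell wells, from CellTiter-Glo luminescence after 48 hours' treatment.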
ALOX12 inh = Primary qHTS assay for inhibitors of human arachidonate 12S-lipoxygenase (ALOX12): Round 2; purified 12hLO, xylenol orange hydroperoxide absorbance; hit rate 1.1% among 580,000; Potency, µM (top dose mostly 108 µM), inactives show top-dose activity change, negative = inhibition, hits mostly inhibitors; further: potency means the concentration at half of the fitted maximal effect
Target sequence (P18054 whole entry, looked up): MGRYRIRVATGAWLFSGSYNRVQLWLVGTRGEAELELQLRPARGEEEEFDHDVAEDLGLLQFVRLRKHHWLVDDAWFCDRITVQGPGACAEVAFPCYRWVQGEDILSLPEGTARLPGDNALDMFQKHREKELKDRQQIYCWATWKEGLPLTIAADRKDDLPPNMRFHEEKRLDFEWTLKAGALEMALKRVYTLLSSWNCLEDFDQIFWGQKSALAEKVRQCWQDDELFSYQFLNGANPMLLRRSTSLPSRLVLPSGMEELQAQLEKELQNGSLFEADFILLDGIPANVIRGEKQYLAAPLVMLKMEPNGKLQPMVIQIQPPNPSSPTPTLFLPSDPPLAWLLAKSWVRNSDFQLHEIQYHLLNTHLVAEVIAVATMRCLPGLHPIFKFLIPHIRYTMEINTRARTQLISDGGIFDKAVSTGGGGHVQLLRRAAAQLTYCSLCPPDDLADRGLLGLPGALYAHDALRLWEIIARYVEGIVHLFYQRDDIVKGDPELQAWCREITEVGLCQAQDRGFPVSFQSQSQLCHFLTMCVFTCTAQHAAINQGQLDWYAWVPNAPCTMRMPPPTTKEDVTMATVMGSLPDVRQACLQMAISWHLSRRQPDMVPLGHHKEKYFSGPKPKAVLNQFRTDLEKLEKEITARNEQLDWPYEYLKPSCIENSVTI
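Purified human 12hLO (150 nM final) in 25 mM Hepes, 0.01% Triton X-100, pH 7.0 was preincubated 15 min at room temperature with compound. Then 40 uM arachidonic acid was added, 30 min. Hydroperoxide was read by Fe-XO absorbance ratio 573/405 nm.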
IL-1B inflam inh = qHTS for Inhibitors of Inflammasome Signaling: IL-1-beta AlphaLISA Primary Screen; THP-1 LPS/ATP IL-1B secretion, AlphaLISA, 16 h; active compounds read low; AID 743279, 2014; activity change, % at 57.5 µM; hit rate 4.7% among 360,000; in the data active means activity change below about -50%; inconclusive means mostly about -30% to -49%
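Secreted IL-1B measured by AlphaLISA bead assay after 16 h compound exposure of THP-1 cells; compounds (final up to 57.5 uM) added 1 h before LPS (250 ng/mL) and ATP (1.25 mM) stimulation; lower signal means less secretion.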
HT1080 IDH1KD tx = qHTS for induction of synthetic lethality in tumor cells producing 2HG: qHTS for the HT-1080-IDH1KD cell line. AID 686971, 2013. Potency, µM (titrated, usually from 46.1 µM), for the others: at the top dose activity, negative = toxicity, most hits filed as cytotoxic. hit rate 2% among 360,000. HT-1080 IDH1 knockdown viability, ATP luminescence, 48 h;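 further: potency means the concentration at half of the fitted maximal effect; 0% = DMSO wells and -100% = cell-free medium wells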
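Assay cells: HT-1080 with IDH1 knockdown, 750 per well, RPMI/5% FBS. Exposure: 48 h at 37 °C following 2 h pre-incubation. Read: CellTiter-Glo luminescence; fitted concentration-response, curve class assigned.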
TDP1 cell noCPT = qHTS for Inhibitors of human tyrosyl-DNA phosphodiesterase 1 (TDP1): qHTS in cells in absence of CPT; DT40 Tdp1-/- hTDP1 cells, no CPT, ATP luminescence, 48 h; Potency, µM (titrated, usually from 46.2 µM), for the others: top-dose activity change, negative = growth inhibition, actives largely listed as inhibitors; hit rate 15% among 420,000; further: potency means the concentration at half of the fitted maximal effect; nearly all actives have a fitted effect of over 55% in size
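Camptothecin absent (DMSO only). Human TDP1-complemented DT40 knockout cells, 400 cells/well, 37 °C for minimum 48 hr; ATP measured via CellTiter-Glo, 30 min dark incubation, luminescence.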
DT40 TDP1 CPT = qHTS for Inhibitors of human tyrosyl-DNA phosphodiesterase 1 (TDP1): qHTS in cells in presence of CPT. hit rate 12% among 420,000. chicken DT40 Tdp1-/-;hTDP1 cells + 20 nM CPT, ATP luminescence, 48 h. Potency, µM (titrated, usually from 46.2 µM), for the others: at the top dose activity change, negative = growth inhibition, actives largely listed as inhibitors. AID 686979, 2013; further: potency means the concentration at half of the fitted maximal effect; nearly all actives have a fitted effect of over 55% in size
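Cell growth measured by CellTiter-Glo luminescence after a minimum 48 h, 37 C compound exposure with 20 nM CPT in Tdp1-knockout DT40 cells stably expressing hTDP1, seeded 400/well; qHTS titration format.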
* hit, by the source's call; ? = inconclusive; nt = no result shown; [ ] = another dose, or the depositor's remark. Unless noted, the call rests on the fitted dose curve; in most records, active means well fitted curve in the direction sought with a large enough effect; inconclusive means small, poorly fitted or top-dose-only effect, or another doubt; inactive means no such curve, though single readings can be large; an effect the other way counts as inactive or inconclusive. Unless noted, on the % scale 0 is the no-effect control and ±100 the full control effect.

SMILES | HT1080-NT tox | ALOX12 inh | IL-1B inflam inh | HT1080 IDH1KD tx | TDP1 cell noCPT | DT40 TDP1 CPT
O=C(COc1cccnc1[N+](=O)[O-])Nc1cccc2ccccc12 | -5% | nt | -1 | -4% | -2% | -15%
COc1ccccc1/C=C/C=N/n1c(-c2ccc(C)cc2)n[nH]c1=S | 3% | ? | 33 | 0% | ? | ?
Cc1cc(Br)cn2c(Cc3ccsc3)c(-c3ccco3)nc12 | 16µM* | ? | -7 | 23µM* | ? | ?
COc1ccc(NC(=O)C(c2ccc(C)cc2)N(C)C(=O)Cc2cccs2)cc1 (stereo unspecified) | -2% | 8% | -16 | 4% | ? | ?
CCOC(=O)c1cnc(-n2nc(C)cc2C)nc1N(CC)CC | ? | ? | -5 | 1.6µM* | 16µM* | 23µM*
Cc1ccc(S(=O)(=O)Nc2c(O)ccc3ccccc23)cc1 | -16% | nt | -15 | -20% | -29% | ?
Fc1cccc(/C=C2\CCCC3=C2NC(=S)NC3c2cccc(F)c2)c1 (stereo unspecified) | -18% | ? | -12 | -9% | 21µM* | ?
O=C(NCc1ccccc1)N1CCN(c2ccc(F)cc2)CC1 | 23% | 46% | -6 | 21% | 15µM* | 18µM*
CCCCn1nnc(NC(=S)NC(=O)c2ccc(OCC)c([N+](=O)[O-])c2)n1 | -2% | ? | 6 | 6% | 21µM* | ?
Cc1ccc([N+](=O)[O-])cc1N=C/C(Br)=C/c1ccccc1 | nt | -14% | nt | nt | nt | nt
O=C(N/N=C(\Cc1ncc[nH]1)c1ccccc1)c1ccncc1 | -27% | 2% | 59 | 4.1µM* | 4.6µM* | 4.6µM*
CCNc1cc(N2CCC(CCC(=O)NCc3cccc(F)c3)CC2)ncn1 | nt | 52% | nt | nt | nt | nt
COc1ccc(S(=O)(=O)CC(=O)c2ccc(F)cc2)cc1 | nt | -16% | nt | nt | nt | nt
O=C1CCC[C@H]2[C@@H](Cc3ccccc3)[C@@H](NCc3ccccc3)CC[C@]23CCCN13 | nt | 9% | nt | nt | nt | nt
CCOC(=O)c1cccc(Nc2nc(C)cc(C)n2)c1 | 16% | ? | 44 | 17% | -5% | 3%
CC(=NCCc1c(C)[nH]c2ccc(C)cc12)C1=C(O)CC(c2ccccc2)CC1=O (stereo unspecified) | -29% | -19% | -28 | 8.2µM* | 1.6µM* | 1.2µM*
COc1ccc(C(N)c2csc(Nc3ccc(C(=O)c4ccccc4)cc3)n2)cc1 (stereo unspecified) | ? | -8% | -28 | ? | ? | ?
CCCCCCCCCCCCNC(=O)Nc1ccc(Cl)cc1 | nt | -7% | nt | nt | nt | nt
CCOc1cc(C(=O)Nc2ccc3oc(-c4ccc(CC)cc4)nc3c2)cc(OCC)c1OCC | nt | -16% | nt | nt | 8.2µM* | 23µM*
O=C1Nc2ccccc2O[C@H]2C[C@@H]1N(Cc1nccs1)C2 | nt | 39%[176 µM] | nt | nt | nt | nt
Cc1ccccc1OCC(=O)NNC(=O)c1cc(S(=O)(=O)N2CCOCC2)ccc1N1CCCC1 | 1% | 11% | -24 | 1% | -12% | -13%
COC(=O)c1c(NC(=O)c2ccccc2N(C)S(=O)(=O)c2ccccc2)sc2c1CCCC2 | ? | 1% | 20 | ? | 15µM* | 16µM*
